Screening data (PubChem)
Hits are enriched below; roughly 4.3% of the tested compounds scored in any of these assays.
Peg3 promoter: Peg3 promoter-driven luciferase inhibitors, primary screen, cell-based, HeLa, luciferase luminescence. HeLa PEG-Prom luciferase reporter, overnight. inhibition, % at 20 µM. hit rate 1.7% among 360,000;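 active means inhibition of at least 50% at 20 µM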
CF NFkB block: inhibitors of PAF-induced NF-kB signaling, primary screen, cell-based, GFP fluorescence, uHTS; hit rate 0.86% among 360,000; inhibition, % at 5 µM; KKLEB NF-kB-GFP reporter, GFP fluorescence overnight;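 active means at least 50% inhibition at 5 µM, scaled per plate between neutral and stimulator controls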;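 further: PAF is a Pseudomonas aeruginosa culture filtrate used as stimulus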
HIF-2a inh: HIF-2a reporter inhibitors, primary screen, luminescence, 786-0 RCC cells. 786-0 RCC cells HIF-2a reporter, luciferase luminescence, overnight. inhibition, % at 18.8 µM. hit rate 0.72% among 360,000;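 active means inhibition of the luminescence signal of 40% or more relative to plate controls, in a single-dose primary screen at 18.75 µM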
TRPM1 prom inh: inhibitors of MITF-dependent TRPM1 promoter reporter, primary screen, cell-based, SK-MEL-5, single point, luciferase; AID 488899, 2010; hit rate 0.83% among 330,000; inhibition, % at 12.5 µM; SK-MEL-5 TRPM1 promoter luciferase, 24 h;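 active means mean inhibition across replicates of 60% or more, whatever share of single replicates reaches that level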
KKLEB tox: cytotoxicity in KKLEB CF airway cells, primary screen, cytotoxicity control for CF NF-kB inhibitor project, cell-based, uHTS, fluorescence assay plates | KKLEB CF airway cells viability, ATPlite luminescence, overnight; hits give low values; cells stimulated with P. aeruginosa culture filtrate | activity change (cytotoxicity), % at 5 µM | hit rate 0.36% among 360,000 | AID 602141, 2011;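 active means corrected activity change at or below -50% at 5 µM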
CHOP inh: inhibitors of CHOP promoter induction, primary screen, cell-based, unfolded protein response, luciferase reporter. CHO-K1 CHOP-promoter luciferase, tunicamycin-induced, 15-18 h. hit rate 3.8% among 220,000. AID 2732, 2010. inhibition, % at 10 µM;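 active means compounds that reduced the stress-induced luciferase reporter signal by more than about 70% of percent inhibition, limit read from the data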
Mdm2 MdmX conf: retested Mdm2-MdmX interaction blockers, confirmation, cell-based, luminescence, single concentration, set 2. shares compounds with HIF-2a inh. SaOS-2 split-luciferase Mdm2/MdmX complementation. inhibition, % at 8 µM. hit rate 99% among 740;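 active means mean inhibition of the luminescence signal across two replicates at or above 26 percent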
HIF-2a conf: HIF-2a reporter inhibitor retest, confirmation, luminescence, 786-0 RCC cells | inhibition, % at 18.8 µM | HIF-2a luciferase reporter luminescence, overnight | hit rate 56% among 1,800 | shares compounds with HIF-2a inh;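 active means mean inhibition across four replicates of at least 40 percent at the single tested concentration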
HIF-1a cs: HIF-1a luciferase reporter signal reduction – MiaPaCa-2 cells, single concentration, counter-screen for HIF-2a inhibitor project, confirmation | shares compounds with HIF-2a inh | MiaPaCa-2 HIF-1a luciferase reporter, desferoxamine, overnight | inhibition, % at 18.8 µM | hit rate 72% among 1,800;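 active means mean inhibition of the reporter signal across four replicates at the single tested dose of 50% or more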
Each line names hits and unclear results; the compound was inactive in the other large screens (follow-up assays come after a bar, where shown).

CC(=O)C(=Cc1ccc(-c2ccccc2)cc1)C(=O)c1ccccc1	HIF-2a inh 65 (no result: Peg3 promoter, CF NFkB block, TRPM1 prom inh, KKLEB tox, CHOP inh) | HIF-2a conf inactive | HIF-1a cs 103
O=C(NCc1ccc(F)cc1)c1c2c(nc3ccccc13)CCN(Cc1ccccc1)C2	none
COc1cc(/C=C/c2cc(C(F)(F)F)[nH]c(=O)n2)cc(OC)c1OC	HIF-2a inh 40 | HIF-2a conf inactive | HIF-1a cs inactive
CC(C)c1ccc(CNCCCSc2ncccn2)cc1	none (no result: CHOP inh)
Cc1c(CCC(=O)N2CCC[C@H]2C(=O)O)c(=O)oc2cc3oc4c(c3cc12)CCCC4	HIF-2a inh 65 (no result: CHOP inh) | HIF-2a conf 79 | HIF-1a cs inactive
COc1ccc2c(c1)/C(=C\c1cccc(/C=C3/C(=O)Nc4ccc(OC)cc43)n1)C(=O)N2	Peg3 promoter 107, CF NFkB block 83, HIF-2a inh 90, TRPM1 prom inh 98 (no result: CHOP inh) | HIF-2a conf 98 | HIF-1a cs 107
O=C(O)c1cccc(-c2nc3ccccc3[nH]2)c1	Peg3 promoter 55, HIF-2a inh 69 | HIF-2a conf 55 | HIF-1a cs inactive
Clc1ccc2c(c1)-c1ccccc1C1=NCCN12	Peg3 promoter 110, HIF-2a inh 45 (no result: TRPM1 prom inh, CHOP inh) | HIF-2a conf inactive | HIF-1a cs 104
O=C(Nc1ccc(Cl)c([N+](=O)[O-])c1)ONC1=NCCCCC1	none
CNC(=O)NC(=O)COC(=O)CCCSc1nc2ccccc2s1	HIF-2a inh 64 | HIF-2a conf 85 | HIF-1a cs 57
CC(C)(C)C(=O)N1CCN(c2ccc(NC(=O)c3ccc([N+](=O)[O-])o3)cc2)CC1	Peg3 promoter 97.2, CF NFkB block 55.6, HIF-2a inh 87.6, TRPM1 prom inh 81.4 (no result: CHOP inh) | HIF-2a conf inactive | HIF-1a cs 81.0
COc1ccc(Nc2nc(NCCO)nc(N3CCCC3)n2)cc1	none (no result: CHOP inh)
CCCNC(=O)C1(C)CCCN(Cc2cc(-c3ccccc3)n(C)n2)C1 (stereo not given)	none (no result: TRPM1 prom inh, CHOP inh)
Cc1noc(/C=C/c2cccnc2)c1[N+](=O)[O-]	HIF-2a inh 48 (no result: CHOP inh) | HIF-2a conf inactive | HIF-1a cs 56
COc1ccc([C@H]2CC(=O)C=C(c3ccc(OC)c(F)c3)C2)cc1	none (no result: CHOP inh)
O=C(Oc1ccc([N+](=O)[O-])cc1)c1cncc(Br)c1	none
COc1cc(C2c3c(-c4cc(Cl)c(C)cc4O)n[nH]c3C(=O)N2Cc2cccnc2)ccc1O (stereo not given)	HIF-2a inh 43.3 | HIF-2a conf inactive | HIF-1a cs 60.5
COCC(C)n1c(C)cc(C(=O)COC(=O)c2cc(=O)[nH]c3ccccc23)c1C (stereo not given)	Peg3 promoter 52, HIF-2a inh 43 (no result: TRPM1 prom inh, CHOP inh) | HIF-2a conf 45 | HIF-1a cs inactive
O=c1[nH]nc(-c2ccc[nH]2)[nH]1	none (no result: TRPM1 prom inh, CHOP inh)
O=C(C[n+]1cc(Br)cc2ccccc21)c1ccc(Br)cc1	none (no result: CHOP inh)
CCCc1cc(=O)[nH]c(SCC(=O)c2cc(C)n(CC(F)(F)F)c2C)n1	none
COC(=O)[C@@]12C[C@@H](CC(=O)NCCCN3CCCC3=O)C(=O)N(Cc3ccco3)C1=CCC(C)(C)C2	none (no result: Peg3 promoter, CF NFkB block, TRPM1 prom inh, KKLEB tox, CHOP inh)
Cc1ccc(NC(=O)[C@H](Cc2c[nH]c3ccccc23)NC(=O)[C@@H]2Cc3ccccc3CN2)c(C)c1	none (no result: TRPM1 prom inh, CHOP inh) | Mdm2 MdmX conf 98
COc1cc(OC)cc(-c2cc3nc(C)c(CCC(=O)NCc4ccccc4)c(C)n3n2)c1	HIF-2a inh 69, CHOP inh 84 | HIF-2a conf 79 | HIF-1a cs 87
CC[C@H](C)[C@H]1CNC(=O)C(=O)N1CC1CCN(CCc2ccccc2)CC1	none (no result: CHOP inh)
O=C(COC(=O)c1cccc([N+](=O)[O-])c1)Nc1ncc(Br)s1	none (no result: CHOP inh)
COc1ccc(NC(=O)CSc2c3c(nc4ccccc24)CCCC3)c(OC)c1	HIF-2a inh 47 | HIF-2a conf inactive | HIF-1a cs 91
CC(C)C(NCC(=O)Nc1ccccc1C(=O)NC1CC1)c1ccccc1 (stereo not given)	none (no result: CHOP inh)
COc1ccc(C)cc1Nc1n[n+](-c2ccccc2)c(-c2c(Cl)cccc2Cl)s1	none (no result: Peg3 promoter, CF NFkB block, HIF-2a inh, TRPM1 prom inh, KKLEB tox, CHOP inh) | Mdm2 MdmX conf 98
Cc1ccc(Oc2ccc(OCC(=O)Nc3ccncc3)cc2)cc1	HIF-2a inh 55 (no result: TRPM1 prom inh, CHOP inh) | HIF-2a conf 77 | HIF-1a cs 50
CCOC(=O)CNC(=O)CSc1ncnc2c1cnn2-c1ccccc1	HIF-2a inh 41 | HIF-2a conf inactive | HIF-1a cs inactive
CCN(CC)CCC=C(c1cccs1)c1cccs1	none (no result: CHOP inh)
COC1(OC)C(/C=C/c2ccc(C)cc2)C(C#N)(C#N)C1(OC)OC (stereo not given)	HIF-2a inh 43.3 | HIF-2a conf inactive | HIF-1a cs 65.4
COc1ccc(CN(C(=O)CCC(=O)Nc2cc(C)on2)C(C(=O)NC(C)(C)C)c2cccc(OC)c2OC)cc1 (stereo not given)	none (no result: CHOP inh)
C=C1CCc2c([nH]c3ccc(OCC(C)C)cc23)C1=O	Peg3 promoter 103, HIF-2a inh 96 (no result: CHOP inh) | HIF-2a conf inactive | HIF-1a cs 67
Cc1c(/C(O)=C2/C(=O)C(=O)N(CCN3CCOCC3)C2c2ccccn2)cnn1-c1ccccc1 (stereo not given)	HIF-2a inh 73 | HIF-2a conf 40 | HIF-1a cs 59
Cc1ccc(NC2CCCN(C(=O)c3ccc4[nH]ccc4c3)C2)cc1C (stereo not given)	none (no result: CHOP inh)
Cc1cc2oc(=O)cc(-c3ccccc3)c2c(C)c1-c1ccc(C#N)cc1	none (no result: CHOP inh)
O=C(Nc1ccccc1N1CCOCC1)C1CCN(S(=O)(=O)c2ccccc2F)CC1	none
CCCCN1C(=O)CCC(C(=O)O)C1c1ccc([N+](=O)[O-])cc1 (stereo not given)	none (no result: CHOP inh)
Clc1ccc(C2=Nc3cc(Cl)ccc3OC2)cc1	none
COc1ccc2cc3c(N)nn(C(=O)c4ccccc4Cl)c3nc2c1	CF NFkB block 77.2, HIF-2a inh 42.6, CHOP inh 77.4 | Mdm2 MdmX conf 98.7 | HIF-2a conf inactive | HIF-1a cs 94.5
CCCCCCC(=O)Nc1ccc(Cl)cn1	none
COc1ccccc1-c1cc2c(c3c1ccn3C)C1CCC2C1 (stereo not given)	none (no result: TRPM1 prom inh, CHOP inh)
